The values below come from PubChem BioAssay.

The source made the active and inactive calls.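 The calls were made as follows: active = calcium signal rise more than 3 SD above the low-dose agonist control mean, in both duplicate plates and the primary screen; inactive = the rest.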

This assay can be described thus: nonspecific potentiation of DAMGO calcium response – cell-based, HEK293 mu-opioid receptor line, counter-screen for TRPC4 allosteric potentiator project, confirmation (AID 449724).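 Also: HEK293 cells carrying mu-opioid receptor only with no TRPC4 channel.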 As to conditions: HEK293 mu-opioid receptor cells, Fluo-4 calcium flux, at 10 µM, compound added before EC20 DAMGO stimulus. A general note: Counterscreens check selectivity or assay interference.
As to `Cc1sc2ncnc(NC3CCN(Cc4ccccc4)CC3)c2c1C`, the outcome was inactive.

Consider `CCCCN(CC)CCNC(=O)c1cc2c(C)nc3ccccc3c2o1`, for which the outcome was inactive.

Turning to `O=C(NCCc1ccccn1)c1ccc(OC2CCN(CCc3ccccc3)CC2)cc1`, the outcome was inactive.

With `Cc1ccccc1NC(=S)NCCc1ccccn1`, the result was inactive.

Turning to `NCCCn1c(C(=O)c2cc(Cl)c(N)c(Cl)c2)c2ccccc2[n+]1[O-]`, the outcome was inactive.

As to `COc1ccc(-c2nn(-c3ccccc3)cc2CNCc2cccnc2)c(F)c1`, the outcome was inactive.

As for `Cc1onc(-c2ccccc2)c1C(=O)NC(=S)NNC(=O)c1ccco1`, the result was inactive.

With `COc1ccc(C(CNC(=O)c2ccc(S(=O)(=O)N(C)C)cc2)N(C)C)cc1` (stereo not given), the outcome was inactive.

Take `CCN1C(=O)c2cccc3c(S(=O)(=O)Nc4ccccc4OC)ccc1c23`: the result was inactive.

As for `CCOC(=O)C1CCCN(C(c2ccccn2)c2c(C)[nH]c3ccccc23)C1` (stereo not given), the result was inactive.

Take `COC(=O)c1ccccc1N=Nc1c(N)[nH][nH]c1=O`: the outcome was inactive.

As to `COc1ccc(C(CNCC(=O)Nc2ccccc2F)N(C)C)cc1` (stereo not given), the outcome was inactive.

Take `CCOC(=O)C1(CCOc2ccccc2)CCN(Cc2cnc(C)s2)CC1`: the result was inactive.

As for `O=C(c1sc2ccccc2c1Cl)N(Cc1ccco1)C1CCS(=O)(=O)C1` (stereo not given), the result was inactive.

For `CCCCN(C)CCCNC(=O)CN1N=C(c2ccc(Cl)cc2)CCC1=O`, the outcome was inactive.

Turning to `CN(C)CCCN(C(=O)c1ccc(C(=O)c2ccccc2)cc1)c1nc2ccc(F)cc2s1`, the outcome was inactive.

On to `CN(CCc1nc2ccc(Cl)cc2[nH]1)Cc1nc(CC2CC2)no1`, for which the result was inactive.

With `Fc1ccc(C(c2nnnn2Cc2cccs2)N2CCN(C3CCCCC3)CC2)cc1` (stereo not given), the result was inactive.

As for `COc1ccc(C2Nc3ccccc3C(=O)N2Cc2ccco2)cc1COc1ccc(NC(C)=O)cc1` (stereo not given), the outcome was inactive.

As for `O=C(NCCCN1CCN(CCCNC(=O)c2ccc3c(c2)OCO3)CC1)c1ccc2c(c1)OCO2`, the outcome was inactive.
